Rows were chosen to be rich in hits. Some 4.5% of all compounds tested hit in one or more screens of this group.
ALR H2O2 inh – human ALR oxidase inhibition via reduced H2O2; 290,000 tested, 3.8% active; inhibition, % (test concentration not listed); AID 485317; purified ALR, DTT oxidation, H2O2 HRP-luminol luminescence; P55789;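 active = mean replicate inhibition above about 79%, with every replicate also reaching it, limit read from the data; inconclusive = only one of the two criteria met; inactive = mean below limit and not every replicate reaching it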
Efflux pump inh – antifungal efflux pump inhibition, Nile Red retention | S. cerevisiae Candida pump triplex | inhibition, % at 10 µM | 330,000 tested, 0.44% active | AID 485275;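 active = plate passing quality check with inhibition over a set limit, or well fluorescence over plate mean plus 4 SD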;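 note: Nile Red retained in pooled yeast measured as flow cytometry median fluorescence; 0% = buffer negative control and 100% = Enniatin B positive control; higher means more Nile Red kept so more efflux inhibition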
Rtt109 Vps75 – blocks Candida albicans Rtt109/Vps75 acetyltransferase activity. Q5AAJ8. purified Rtt109/Vps75, ThioGlo CoA-SH fluorescence, 4 h. inhibition, % at 34.9 µM. 330,000 tested, 0.16% active;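 active = inhibition of at least 50% in every replicate; inconclusive = best replicate reaches 50% inhibition but some replicates fall short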
HDAC3 inh – human HDAC3 inhibition | O15379 | recombinant HDAC3, fluorogenic peptide/trypsin coupled, fluorescence | inhibition, % at 8.3 µM | 320,000 tested, 0.15% active | AID 2718; in the data active = inhibition above about 26%, passing the limit was not always enough; inconclusive = no clear call, values can overlap the other calls
Target sequence (O15379 whole entry, looked up): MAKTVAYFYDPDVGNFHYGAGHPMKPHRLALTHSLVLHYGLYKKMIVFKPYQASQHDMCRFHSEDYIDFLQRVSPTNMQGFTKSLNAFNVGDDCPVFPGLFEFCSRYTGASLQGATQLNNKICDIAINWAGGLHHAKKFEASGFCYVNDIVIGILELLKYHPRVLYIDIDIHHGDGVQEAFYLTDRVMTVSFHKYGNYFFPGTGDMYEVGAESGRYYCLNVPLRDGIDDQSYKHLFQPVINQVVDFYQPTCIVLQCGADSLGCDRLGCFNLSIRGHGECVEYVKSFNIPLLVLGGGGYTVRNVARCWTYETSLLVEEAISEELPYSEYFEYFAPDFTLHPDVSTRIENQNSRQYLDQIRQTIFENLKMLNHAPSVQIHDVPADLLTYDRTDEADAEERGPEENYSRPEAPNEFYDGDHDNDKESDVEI
GRK2 aptamer HTS – inhibitors of human GRK2 displacing RNA aptamer. P25098. bead flow cytometry, FAM-aptamer displacement from GRK2. inhibition of aptamer binding, % at 10 µM. 330,000 tested, 0.59% active;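 active = inhibition of aptamer binding above 40%, roughly 3 SD of noise, on plates passing a quality check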;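 note: median bead fluorescence of bound FAM aptamer so fluorescent compounds give negative values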
Rce1 inhib – blocks yeast Ras-converting enzyme. AID 2563. 290,000 tested, 0.27% active. calls only. Q03530. yeast membranes, quenched prenylated peptide cleavage fluorescence;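 active = fall in fluorescence gain of 50% or more versus controls, with final raw signal at or below 3038400; inconclusive = same 50% fall but final raw signal above 3038400; inactive = fall in fluorescence gain under 50%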;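 note: plate controls were neutral control wells for no effect and wells lacking membranes for full effect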
* = called active by the depositor; i = inactive; ? = inconclusive; / = no result given; + = active, no number.

SMILES	ALR H2O2 inh	Efflux pump inh	Rtt109 Vps75	HDAC3 inh	GRK2 aptamer HTS	Rce1 inhib
CC(=O)Nc1ccc(S(=O)(=O)N(C)CC(=O)Nc2ccccc2N2CCCC2)cc1	99*	0	-1	3	0	i
CCOc1cc(/C=C2\SC(=S)N(NC(=O)c3cccnc3)C2=O)ccc1O	99*	0	12	14	3	i
COc1ccc(-c2nc(N)n(C(=O)c3ccc(C)cc3)n2)cc1	-2	0	5	32*	5	i
CC1(C)CC(=O)C=C(Nc2ccccc2N)C1	99*	0	3	0	0	i
O=C(CNS(=O)(=O)c1c(F)cccc1F)NC1CCCc2ccccc21 (stereo not drawn)	-2	0	-3	5	0	/
COc1ccccc1OCC(=O)Nn1c(=S)[nH]c2ncccc2c1=O	91*	0	-8	8	0	i
Cc1nn(C)c(C(=O)Sc2cccc(Cl)c2)c1[N+](=O)[O-]	98*	0	1	6	0	i
O=c1[nH][nH]c(-c2ccccc2)c1-c1ccccc1	/	/	-2	/	/	/
O=S(=O)(NCc1cccc(C(F)(F)F)c1)NCc1ccccc1F	-3	0	/	-4	0	i
Cc1ccc(CS(=O)Cc2ccc(C(=O)N3CCN(c4ccccc4)CC3)o2)cc1 (stereo not drawn)	94*	0	3	-3	0	i
Cc1ccccc1NC(=O)CSc1nc2ccccc2c(=O)n1C	-8	0	-2	-1	0	i
NC(=O)C1(Nc2ccc(Cl)cc2)CCCC1	/	/	3	/	/	/
Cc1ccc(CN(Cc2ccccc2)C(=S)NCC(=O)NCc2cccnc2)o1	0	1	-2	20	2	i
COc1ccc(/C=N/NC(=O)c2ccn[nH]2)cc1CSc1ccccn1	99*	0	7	2	1	i
CCOC(=O)c1csc(NC(=O)CSc2nnnn2-c2ccc3c(c2)OCCO3)n1	1	0	0	2	3	/
NC(=O)c1ccsc1NC(=O)COC(=O)C1CCCN1C(=O)c1cccs1 (stereo not drawn)	97*	0	/	6	2	i
Cc1ccc(C(=O)NCCc2nnc3c(C(F)(F)F)cc(Cl)cn23)o1	1	0	5	?	12	i
CCC(C)[C@H](NS(=O)(=O)c1ccc(C)cc1)C(=O)N1CCC(C(=O)N[C@@H](Cc2ccccc2)C(=O)O)CC1 (stereo partly drawn)	-1	0	2	1	3	i
Cc1ccc(S(=O)(=O)CCC(=O)c2cccc([N+](=O)[O-])c2)cc1	58	0	+	-6	0	i
O=C(O)CCc1ccc(-c2cccs2)n1CCc1ccccc1	99*	0	7	-14	5	i
COc1ccc(OC)c(C(=O)N2CCCC(Nc3ccc(F)cc3)C2)c1 (stereo not drawn)	94*	0	2	7	2	i
Cc1cccc(/C=N/NC(=O)c2ccc(Br)cc2)c1	0	0	2	5	0	+
COc1cc(/C=C(/C(=O)c2cccs2)c2nc3ccccc3[nH]2)cc(OC)c1O	100*	0	-4	10	5	i
COc1ccccc1/C=C/C(=O)OCC(=O)NC(=O)NC1CCCC1	-2	0	0	-2	1	/
O=C(NCc1ccccc1)/C(=C\c1ccc(O)cc1)NC(=O)c1ccco1	97*	0	3	0	1	i
SMILES	ALR H2O2 inh	Efflux pump inh	Rtt109 Vps75	HDAC3 inh	GRK2 aptamer HTS	Rce1 inhib
Cc1ccc2nc(-c3ccccc3)cc(C(=O)N3CCN(c4ccccc4O)CC3)c2c1	14	0	7	19	1	i
C[C@H](NC(=O)N1CCC(Cc2ccccc2)CC1)C(=O)O	1	0	-5	-5	0	i
CCOc1ccc(-c2c(C(=O)N/N=C/c3c[nH]c4ccccc34)nnn2-c2nonc2N)cc1	6	0	0	-5	0	i
O=C(O)c1cc(N/N=C/c2ccc(N3CCOCC3)cc2)ccc1Cl	97*	0	21	4	4	i
Cn1c(CSCc2ccc(Cl)c(Cl)c2)n[nH]c1=S	90*	0	3	-4	4	i
COCc1ccc(C(=O)NC2CCCc3c2cnn3-c2ccc(C)c(C)c2)o1 (stereo not drawn)	10	0	0	0	0	i
CCc1sc(C(=O)Nc2ncccc2O)cc1C	74	0	-6	76*	0	i
Cc1cc(C(=O)CSc2nnnn2-c2ccccc2)c(C)n1CCc1ccccc1	-3	0	0	1	1	i
Cc1ccc(C)c(S(=O)(=O)/N=C2\C=C(NS(=O)(=O)c3ccccc3)C(=O)c3ccccc32)c1	-12	0	8	1	0	i
CCc1noc(C)c1C(=O)Nc1nnc(CC(C)C)s1	6	0	0	3	0	i
O=C(CSc1ccc(-c2ccccc2)nn1)Nc1ccc2c(c1)OCCO2	-16	0	0	0	0	i
C=CC[C@H](CC(=O)NCCO)C(=O)N[C@H](COC(=O)[C@@H](CC=C)Cc1ccc(F)cc1)C(C)(C)C	/	0	-13	/	7	/
CCC(CC)N1CCN(S(=O)(=O)c2ccc(OC)cc2)CC1	-4	0	15	3	2	i
O=C(NC1CCCCCC1)C1CCCN1S(=O)(=O)c1cccc2cccnc12 (stereo not drawn)	97*	0	1	5	0	i
O/N=C(\c1ccccc1)c1nccc2ccccc12	-1	0	-4	3	0	i
O=C1C(Cc2ccccc2)Nc2ncnc(N3CCCCC3)c2N1Cc1ccc(Cl)cc1 (stereo not drawn)	3	0	-4	11	0	i
N#CCC(=O)Nc1ccc(C(=O)OCC(=O)N2CCCC2=O)cc1	99*	0	2	2	1	i
COc1ccc2[nH]c(C(=O)O)c(NS(=O)(=O)c3ccc(C)cc3C)c2c1	98*	0	-11	-1	0	i
Cn1c2ccccc2c2cc(C(=O)N3CCN(CCO)CC3)sc21	99*	0	-5	-2	26	i
COc1cc(C[C@@H](C)[C@@H](C)Cc2ccc(O)c(OC)c2)ccc1O	50	0	8	11	10	/
Cc1cc(C)n2cc(CSc3ncccc3C(=O)O)nc2n1	3	0	-2	-34	0	+
CCOC(=O)c1cccc(OS(=O)(=O)Cc2ccccc2)c1	3	0	/	12	6	i
COc1ccc(N2CCN(C(=O)C3(C)CC3(Cl)Cl)CC2)cc1 (stereo not drawn)	99*	0	-3	-2	0	i
CC(C)C(c1nnnn1C1CCCC1)N1CCCc2ccccc21 (stereo not drawn)	25	0	-16	16	0	i
